L3MBTL1 inh: qHTS Assay for the Inhibitors of L3MBTL1. Lethal(3)malignant brain tumor-like protein 1 (Homo sapiens), Q9Y468. AlphaScreen L3MBTL1–H3K9me1 peptide binding. actives 0.66% (n = 230,000). Potency, µM (highest dose often 57.1 µM), for the others: top-dose activity, negative = inhibition, most hits filed as inhibitors; also: % is scaled to controls: 0 for no effect and ±100 for the full control effect; nearly all actives have a fitted effect of over 60% in size
Target sequence (Q9Y468 whole entry, looked up): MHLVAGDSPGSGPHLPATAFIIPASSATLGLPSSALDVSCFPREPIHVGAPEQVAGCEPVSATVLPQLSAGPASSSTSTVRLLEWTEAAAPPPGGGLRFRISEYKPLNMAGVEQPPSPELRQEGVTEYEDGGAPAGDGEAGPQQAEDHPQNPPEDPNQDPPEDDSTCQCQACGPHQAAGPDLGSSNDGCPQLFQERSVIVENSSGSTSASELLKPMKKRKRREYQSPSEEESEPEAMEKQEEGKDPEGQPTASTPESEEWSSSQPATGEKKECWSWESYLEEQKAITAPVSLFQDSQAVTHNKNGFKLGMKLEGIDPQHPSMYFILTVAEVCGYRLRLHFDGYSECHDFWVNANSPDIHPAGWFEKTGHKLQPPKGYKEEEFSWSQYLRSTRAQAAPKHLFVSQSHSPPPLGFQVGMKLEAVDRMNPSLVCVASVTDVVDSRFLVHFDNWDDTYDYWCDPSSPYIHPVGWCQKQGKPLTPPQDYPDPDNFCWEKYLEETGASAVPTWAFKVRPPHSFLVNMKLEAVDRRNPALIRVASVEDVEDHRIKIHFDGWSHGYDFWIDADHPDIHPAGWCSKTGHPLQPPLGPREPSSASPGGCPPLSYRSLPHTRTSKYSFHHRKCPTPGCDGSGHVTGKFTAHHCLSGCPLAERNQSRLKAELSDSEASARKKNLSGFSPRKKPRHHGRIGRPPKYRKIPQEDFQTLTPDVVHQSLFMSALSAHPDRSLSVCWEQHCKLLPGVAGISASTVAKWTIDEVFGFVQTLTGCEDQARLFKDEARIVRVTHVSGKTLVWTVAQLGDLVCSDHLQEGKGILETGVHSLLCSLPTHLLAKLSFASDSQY
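L3MBTL1 (50 nM) pre-complexed 30 min with biotinylated H3(1-15)K9me1 peptide (75 nM), then compounds added for 30 min at room temperature; AlphaScreen streptavidin donor/nickel chelate acceptor beads (10 ug/mL final) read after 30 min dark incubation.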
G9a inh: qHTS Assay for Inhibitors of Histone Lysine Methyltransferase G9a | G9a H3K9 monomethylation, AlphaScreen, 2 h | Potency, µM (top dose mostly 102 µM), for the others: top-dose activity, negative = inhibition, most hits filed as inhibitors | actives 8.8% (n = 350,000) | AID 504332, 2011; also: % is scaled to controls: 0 for no effect and ±100 for the full control effect; nearly all actives have a fitted effect of over 75% in size
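Step 1: enzyme (final 20 nM) with compound, 15 min RT. Step 2: substrate peptide 500 nM and SAM 20 uM, 2 h RT. Step 3: anti-H3K9me1 antibody and AlphaScreen beads, 10 min, then plate read.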
HP1b binding inh: HTS for Inhibitors of HP1-beta Chromodomain Interactions with Methylated Histone Tails. Chromobox protein homolog 1 (Homo sapiens), P83916. Potency, µM (highest dose often 114 µM), for the others: at the top dose activity change, negative = inhibition, actives largely listed as inhibitors. actives 0.56% (n = 390,000). AlphaScreen HP1-beta / biotin-H3K9me3 peptide binding; also: nearly all actives have a fitted effect of over 70% in size
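Compound inhibition of the preformed complex between 50 nM HP1-beta and 50 nM biotinylated H3K9me3 peptide was read by AlphaScreen. Buffer was PBS pH 7.4 with 0.01% Tween-20. Incubations ran 30 min at room temperature, with 10 ug/mL donor/acceptor beads.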
Sfp PPTase inh: qHTS Assay for Inhibitors of Bacillus subtilis Sfp phosphopantetheinyl transferase (PPTase); Biochemical Sfp PPTase activity, qHTS; actives 3.5% (n = 310,000); Potency, µM, inactives show largest response in the series, negative = inhibition, most hits filed as inhibitors; 4'-phosphopantetheinyl transferase ffp (Bacillus subtilis), Q9F4F7;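 also: the enzyme is Sfp with the accession as filed and its product quenches rhodamine fluorescence; 0% = enzyme reaction without inhibitor and -100% = no enzyme wells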
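Buffer: 50 mM Hepes-Na pH 7.6, 10 mM MgCl2, 0.01% Nonidet P-40, 0.01% BSA. Enzyme 15 nM, pre-exposed to compound 15 min; substrates then added and fluorescence change tracked over 30 min.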
BAZ2B inh: qHTS Assay for Inhibitors of BAZ2B | Potency, µM (series often up to 114 µM), for the others: at the highest dose activity change, negative = inhibition, hits mostly inhibitors | Bromodomain adjacent to zinc finger domain protein 2B (Homo sapiens), Q9UIF8 | actives 4.4% (n = 360,000) | AlphaScreen BAZ2B-H3K14Ac peptide displacement; also: % is scaled to controls: 0 for no effect and ±100 for the full control effect; nearly all actives have a fitted effect of over 60% in size
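AlphaScreen luminescence quantifies BAZ2B engagement of H3K14Ac peptide; the protein and biotinylated peptide are both at 50 nM final, buffer PBS pH 7.4 with 0.01% Tween-20, all steps at room temperature.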
JMJD2A Tudor: qHTS Assay for Inhibitors of JMJD2A-Tudor Domain. Lysine-specific demethylase 4A (Homo sapiens), O75164. AlphaScreen JMJD2A-Tudor / H3K4me3 peptide binding. Potency, µM (series often up to 114 µM), for inactives: top-dose activity change, negative = inhibition, most hits filed as inhibitors. actives 4.4% (n = 390,000); also: % is scaled to controls: 0 for no effect and ±100 for the full control effect; nearly all actives have a fitted effect of over 50% in size
An asterisk follows results filed as active; ? = inconclusive; · = no result shown; [ ] = remark or other dose. Most compounds without a hit are left out; they make up all but 12% or so of the library. Calls follow the shape of the dose curve; as a rule, active = well fitted curve in the direction sought with a large enough effect; inconclusive = small, poorly fitted or top-dose-only effect, or another doubt; inactive = no such curve, though single readings can be large; an effect the other way counts as inactive or inconclusive. Potency is read from the fitted curve at half-maximal effect.

SMILES	L3MBTL1 inh	G9a inh	HP1b binding inh	Sfp PPTase inh	BAZ2B inh	JMJD2A Tudor
Cc1ccc(CNC(=O)CCS(=O)(=O)c2ccc3c(c2)CC(C)N3C(=O)C2CC2)cc1 (stereo unspecified)	·	12%	24%	21%	-13%[57.1 µM]	-1%
CCOC(=O)CSc1nnc(CNC(=O)c2cccs2)n1-c1cccc(C)c1	-1%	-9%[12.7 µM]	27%	10%	0%	1%
COC(=O)N/N=C\c1cccc(OC(=O)c2cccs2)c1	·	15%[59 µM]	35%	6%	-12%	-13%
C=CCn1c(CCCOc2ccc(Cl)cc2Cl)n[nH]c1=S	-1%	?	43%	-2%	-33%	-2%
COc1ccc(S(=O)(=O)N2CCc3cc4c(cc3C2C)OCCCO4)cc1 (stereo unspecified)	·	33%	87%	-1%	-33%	-14%
Cc1cc(NS(=O)(=O)c2ccc(Nc3nc(-c4sc(N)nc4C)cs3)cc2)no1	?	-10%[12.7 µM]	?	50µM*	?	56µM*
CCOC(=O)c1c(SCc2ccccc2)n[nH]c1N	-3%	8%	23%	10%	-12%	-33%
CCOc1cc(/C=C2\C(=O)N(CCC#N)N=C2C)ccc1OCC(N)=O	-4%	71µM*	59%	27%	-7%	-7%
O=C(NCCc1ccc(O)c(O)c1)C1COc2ccccc2O1 (stereo unspecified)	·	2.2µM*	35µM*	50µM*	-13%	18µM*
Cc1ccsc1-c1n[nH]c(=S)n1C1CCCCC1	-3%	1.6µM*	?	-3%	-8%	35µM*
CCOC(=O)C(Cc1ccc(Cl)cc1Cl)c1ccno1 (stereo unspecified)	-3%[2.29 µM]	111%	154%	12%	41%	108%
CC(C)(C)c1ccc(C(=O)NC(Cc2c[nH]c3ccccc23)C(=O)OCC(=O)c2ccc(Br)cc2)cc1 (stereo unspecified)	·	-28%[59 µM]	24%	·	-13%	-28%
C[n+]1ccccc1/C=N\O	·	30%[21.5 µM]	·	11%	·	·
OCC1C2c3ccccc3C(c3ccccc32)C1CO (stereo unspecified)	8%	-5%	6%	5%	0%	-12%
CC1CCN(S(=O)(=O)c2ccc3c(c2)N(CC(=O)NCCCN2CCCCC2)C(=O)CS3)CC1	·	-2%	18%	6%	-3%	-16%
Cc1nn(Cc2ccc(Cl)cc2)c(C)c1NC(=O)CSc1nc2c(c(C(F)(F)F)n1)CCc1ccccc1-2	10%	15%[0.501 µM]	3%	35µM*	6%	-29%
O=C1CCCC(O)=C1N=Nc1ccc(C(=O)O)cc1	3.2µM*	8.9µM*	45µM*	-4%	22µM*	-12%[11.4 µM]
Cc1ccccc1-c1nnc(SCC(=O)N2CCCCC2)o1	·	?	12%	·	3%	12%
CCOC(=O)c1ccc(NC(=S)Nc2cccc(C)n2)cc1	5%	-8%[59 µM]	48%	-10%	-3%	3%
c1ccc(C2[C@H]3CN(Cc4cccnc4)[C@H](c4ccccc4)C34CC2(c2ccccc2)C4)cc1 (stereo partly specified)	·	-24%[59 µM]	-2%	?	-34%	?
c1ccc2c(SCc3cn4ccccc4n3)nncc2c1	79%	2%	61%	45µM*	-4%	-5%
Cc1cc(C)n(-c2nc(N(c3ccccc3)c3ccccc3)nc(-n3nc(C)cc3C)n2)n1	4µM*	20%[59 µM]	-4%	50µM*	-10%	?
FC(F)(F)c1ccccc1-c1cc(NCc2cccnc2)ncn1	·	8%[0.501 µM]	·	-27%	·	·
O=C(Nc1ccc(Cl)cc1)[C@@H]1[C@@H]2C(=O)N(c3ccc(Cl)cc3)C(=O)[C@@H]2[C@H]2C=CC=NN21	·	?	-26%	45µM*	-39%	?
NC(=O)C1(NC(=O)[C@@H]2CC3(CC(c4cccc(NC(=O)c5cc([N+](=O)[O-])cc([N+](=O)[O-])c5)c4)=NO3)CN2C(=O)c2ccccc2)CC1 (stereo partly specified)	-3%	·	19%	79µM*	-38%	?
SMILES	L3MBTL1 inh	G9a inh	HP1b binding inh	Sfp PPTase inh	BAZ2B inh	JMJD2A Tudor
CC(=O)C1=C(O)C(=O)N(c2ccc(O)cc2)C1c1cccc([N+](=O)[O-])c1 (stereo unspecified)	-2%	50µM*	22%	25%	4%	-7%
Cc1ccc(NC(=O)CSc2nc(=O)n(Cc3ccncc3)c3c2CCC3)c(C)c1	2%	14%[0.501 µM]	19%	·	-3%	-8%
Cc1ncc(COP(=O)(O)O)c(CN)c1O	·	-7%[12.7 µM]	·	1%	·	·
O=C(Nc1cc(Cl)cc(Cl)c1)c1ccno1	·	-4%	32%	14%	1%	6%
CCOc1ccccc1Nc1nc(-c2cccnc2)cs1	-6%	-15%[59 µM]	-24%	-4%	?	?
O=C(CCn1c(=S)[nH]c2ccccc2c1=O)NCCCN1CCOCC1	0%	·	22%	-9%	0%	?
CN(Cc1nc(-c2cccs2)no1)CC1(N2CCOCC2)CCCCC1	-1%	3%	57%	8%	3%	4%
O[C@@H](CNC[C@H](O)c1ccccc1)c1ccccc1	?	?	28%	?	?	-8%
CC(C)C(=O)OCC(=O)[C@@]12OC(C3CCCCC3)O[C@@H]1CC1C3CCC4=CC(=O)C=C[C@]4(C)C3[C@@H](O)C[C@@]12C (stereo partly specified)	·	-3%[12.7 µM]	·	12%	·	·
CCOC(=O)c1ccc(N2CC3=C(C2=O)C(c2ccc(OC)cc2)NC(=O)N3C)cc1 (stereo unspecified)	·	5%[59 µM]	48%	·	-4%	5%
COc1ccc(S(=O)(=O)c2ccc(OC)cc2)cc1	·	-6%[59 µM]	27%	-3%	8%	3%
C(=C\c1ccco1)/C=N/n1cnnc1	?	40µM*	30%	?	-4%	-13%
O=C(c1cccc(F)c1)N1CCC(N2CCOCC2)CC1	·	?	?	56µM*	50µM*	7.9µM*
C#CCCCCCCC#CCN(C)C	-6%	28µM*	?	-6%	?	1.8µM*
Cc1ccc(S(=O)(=O)N(C)c2ccc3c(ncn3C)c2[N+](=O)[O-])cc1	-5%	6%[2.33 µM]	31%	·	8%	-18%
Cc1cc2ccccn2c1C(=O)c1cc([N+](=O)[O-])cc([N+](=O)[O-])c1	?	32µM*	?	4%	10µM*	18µM*
CN(C)[C@@H]1C(=O)C(C(=O)NCN2CCCC2)=C(O)[C@@]2(O)C(=O)C3=C(O)c4c(O)cccc4[C@@](C)(O)C3CC12 (stereo partly specified)	?	3.2µM*	·	50µM*	1.3µM*	·
COc1ccc(-c2cc3nc(-c4ccc(Br)cc4)cc(C(F)(F)F)n3n2)cc1	·	-33%[59 µM]	25%	·	0%	-7%
CC(=O)O[C@@H](C[C@@H](C)C1=C2C[C@H](O)C3[C@@]4(C)CCC(=O)C(C)(C)C4CC[C@]3(C)[C@@]2(C)CC1)[C@H]1OC1(C)C (stereo partly specified)	·	·	29%	·	·	-31%
